# Where “and” joins values, the source holds several entries; their conditions need not be identical. Equal entries are not always repeated. Records with an inconclusive call do not appear. Calls of active or inactive are those of the source. Calls come from the whole dose curve; as a rule, active = well fitted cell-killing curve with a large enough effect in the repeat runs; inconclusive = weak or mixed curves, or effect the other way; inactive = flat fitted curve, though single readings scatter.
# Assay: qHTS RealTime-Glo MT Cell Viability Assay in HEK293 cells - 24 hour (AID 1224886); note: nearly all actives have a fitted effect of over 50% in size; for activity change, negative = cytotoxicity: top concentration of the series differs between compounds
# Conditions: RealTime-Glo luminescence; series mostly up to 76.8 µM; activity change, negative = cytotoxicity: at the top concentration
# Excerpt: National Center for Advancing Translational Sciences [NCATS]
# NIH Chemical Genomics Center [NCGC]
# U.S. Environmental Protection Agency [EPA]
# National Institutes of Environmental Health Sciences [NIEHS]
# National Toxicology Program [NTP]
# U.S. Food and Drug Administration [FDA]
# Measure of cell viability is critical in the cell-base assay. Analysis of cell viability is necessary for the characterization of cell responses to cytotoxic drugs and environmental stress. A RealTime-Glo MT Cell Viability Assay to monitor cell viability in real time of continues cell culture during 40 hours of compound treatment was used to screen Tox21 10K library compounds in Hek293 cells. The RealTime-Glo MT Cell Viability Assay is a nonlytic, homogeneous, bioluminescent method to measure cell viability in real time using a simple, plate-based method. The assay involves adding NanoLuc luciferase and a cell-permeant prosubstrate to cells in culture. Viable cells reduce the proprietary prosubstrate to generate a substrate for NanoLuc luciferase. This substrate diffuses from cells into the surrounding culture medium, where it is rapidly used by the NanoLuc Enzyme to produce a luminescent signal. The signal correlates with the number of viable cells, making the assay well suited for cytotoxicity studies.
# Tox21 Assay Protocol Summary:
# The mixture of Hek293 cell suspension and reagents were dispensed at 600cells/6 ul/well in 1536-well tissue culture treated black solid bottom plates using a Multidrop dispenser. After the assay plates were incubated at a 37 C/5% CO2 incubator for 5 hours, 23 nL of compounds dissolved in DMSO, positive and negative controls was transferred to the assay plate by a pintool work station. The plates were incubated at 37 C for 40 hours. The luminescence intensity were measured at 0h, 8h, 16h, 24h, 32h and 40h time points using ViewLux plate reader during compound treatment.
# % is set by controls: 0 for no effect and ±100 for the full control effect; potency is the fitted concentration of half-maximal effect.
SMILES,"activity change, negative = cytotoxicity",Potency
Nc1nc(N)nc(Cl)n1,4.39% (inactive),
CN(C)CCc1c[nH]c2ccccc12,-0.967% (inactive),
OCC(Br)CBr (stereo not given),-13.6% (inactive),
O=[N+]([O-])c1ccc(Cl)c(Cl)c1Cl,-17.1% (inactive),
CC(=O)[O-].CC(=O)[O-].CC(=O)[O-].[Sb+3],5.82% [at 2.72 µM] (inactive),
CC(=O)[O][Sn]([c]1ccccc1)([c]1ccccc1)[c]1ccccc1,,0.0436 µM (active)
[O]=[Cr][O][Cr]=[O],16.9% (inactive),
CC(C)C(Br)C(=O)NC(N)=O (stereo not given),7.79% [at 35.3 µM] (inactive),
CN1CCc2cc3c(cc2C1O)OCO3 (stereo not given),0.243% (inactive),
CC(=O)O.CC(=O)O.CC(=O)O.CC(=O)O.CC(=O)O.CC(=O)O.CC(=O)O.O.O.[Cr].[Cr].[Cr],5.02% (inactive),
N#CSCc1ccccc1,-23.9% (inactive),
COc1c2c(cc3c1OCO3)CCN(C)C2,-7.3% [at 35.3 µM] (inactive),
CNN,3.04% (inactive),
O=C(Nc1ccc(F)cc1F)c1cccnc1Oc1cccc(C(F)(F)F)c1,4.11% (inactive),
N#CC(C#N)=NNc1cccc(Cl)c1,,5.49 µM (active)
Nc1c(Cl)c(Cl)c(Cl)c(Cl)c1Cl,3.43% (inactive),
C[N+]1(C)[C@@H]2CC[C@H]1CC(OC(=O)C(CO)c1ccccc1)C2 (stereo not given in full),7.83% [at 35.3 µM] (inactive),
N#Cc1c2ccccc2cc2ccccc12,-10.8% (inactive),
C[C@H]1[C@H](c2ccc(Cl)cc2)SC(=O)N1C(=O)NC1CCCCC1,,43.6 µM (active)
O=C(NC(=O)c1c(F)cccc1F)Nc1ccc(Oc2ccc(C(F)(F)F)cc2Cl)cc1F,,24.5 µM (active)

SMILES,"activity change, negative = cytotoxicity",Potency
Fc1ccc(C(OCCN2CCN(CCCc3ccccc3)CC2)c2ccc(F)cc2)cc1,,9.52 µM (active)
Cc1cc(C2CC2)nc(Nc2ccccc2)n1,,24.5 µM (active)
COP(=O)(OC)O/C(=C\Cl)c1cc(Cl)c(Cl)cc1Cl,-14.7% (inactive),
O=C(N[C@@H]1N=C(c2ccccc2F)c2cccc3c2N(CC3)C1=O)c1cc2ccccc2[nH]1,-2.54% [at 35.3 µM] (inactive),
CCCCC(CC)COC(=O)OOC(C)(C)C (stereo not given),0.365% (inactive),
COC(=O)c1ccccc1S(=O)(=O)NC(=O)Nc1nc(C)nc(OC)n1,1.49% (inactive),
[O]=[Cr](=[O])([OH])[O][Cr](=[O])(=[O])[OH],,12.4 µM (active) and 6.9 µM (active)
CC(C)=CC1C(C(=O)OC(C#N)c2cccc(Oc3ccccc3)c2)C1(C)C (stereo not given),-0.312% (inactive),
c1ccc2nc(N3CCNCC3)ccc2c1,-18.1% [at 35.3 µM] (inactive),
CCOP(=O)(OCC)Oc1nc(Cl)c(Cl)cc1Cl,-5.47% (inactive),
COc1ccc2c3c1O[C@H]1[C@H](O)CC[C@H]4[C@@H](C2)N(C)CC[C@@]341,0.482% (inactive),
O=C(Cl)c1ccccc1F,2.73% (inactive),
O=Cc1ccccc1,18% (inactive),
CC(=O)[O-].CC(=O)[O-].CC(=O)[O-].[Cr+3],-0.65% (inactive),
CCC(C)c1cccc(C(C)CC)c1O (stereo not given),-6.21% (inactive),
O=P(Cl)(Cl)Cl,0.49% (inactive),
O=[N+]([O-])c1ccccc1-c1ccccc1,3.3% (inactive),
CC(Cc1ccc(O)cc1)NCC(O)c1cc(O)cc(O)c1 (stereo not given),1.78% [at 35.3 µM] (inactive),
O=[N+]([O-])c1ccc(CCl)cc1,-21.1% (inactive),
CCOC(=O)Cc1ccccc1,15.7% (inactive),
